Test [1] has as its target Glutathione peroxidase 1 (Homo sapiens) (UniProt P07203). Nature of the test: Primary qHTS Assay for Inhibitors of Recombinant Selenoprotein Glutathione Peroxidase 1 (GPX1) (AID 1845191). Put shortly:
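NADPH consumption tracked by fluorescence at 340/450 nm between t=0 and t=15 min, room temperature. Final mix: 10 nM GPX1, 100 nM glutathione reductase, 1 mM GSH, 0.5 mM NADPH, 0.5 mM cumene hydroperoxide, 0.01% BSA; 30 min compound–enzyme preincubation.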
(Quantitative high-throughput screening tests each substance at several concentrations.)

In test [2] the target is Phospholipid hydroperoxide glutathione peroxidase GPX4 (Homo sapiens) (UniProt P36969). Kind of test: Primary qHTS Assay for Inhibitors of Recombinant Selenoprotein Glutathione Peroxidase 4 (GPX4) (AID 1845192). Further: potency means the concentration at half of the fitted maximal effect. An outline of the steps: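 NADPH consumption followed by fluorescence at 340/450 nm, t=0 and after 15 min at room temperature. Reaction started with cumene hydroperoxide (0.5 mM final) after 30 min compound–GPX4 preincubation; final 200 nM GPX4, 100 nM GR, 1 mM GSH, 0.5 mM NADPH.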
Chain of Phospholipid hydroperoxide glutathione peroxidase GPX4 (Homo sapiens) (P36969 whole entry, looked up): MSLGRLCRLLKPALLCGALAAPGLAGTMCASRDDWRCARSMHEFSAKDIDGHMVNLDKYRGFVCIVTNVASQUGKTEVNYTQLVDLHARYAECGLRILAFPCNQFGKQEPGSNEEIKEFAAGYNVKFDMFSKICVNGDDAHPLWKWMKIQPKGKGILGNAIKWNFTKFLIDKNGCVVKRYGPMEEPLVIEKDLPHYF

Inconclusive results are not listed. A call without a number means that no potency is given here. A number with no mark means an inactive call. Activity calls are given as the source filed them. The call rests on the fitted dose curve; in most records, active means well fitted inhibition curve with a large enough effect; inconclusive means small, poorly fitted or top-dose-only effect; inactive means flat fitted curve, though single readings scatter. Non-standard residues stand in square brackets, D forms with d. Residues, ends and D or L forms follow the SMILES beside them. *: point of attachment. Nva = CCC[C@H](N)C(=O)O; Cbz = O=C(OCc1ccccc1)*
Further: nearly all actives have a fitted effect of over 65% in size.

Chain of Glutathione peroxidase 1 (Homo sapiens) (P07203 whole entry, looked up): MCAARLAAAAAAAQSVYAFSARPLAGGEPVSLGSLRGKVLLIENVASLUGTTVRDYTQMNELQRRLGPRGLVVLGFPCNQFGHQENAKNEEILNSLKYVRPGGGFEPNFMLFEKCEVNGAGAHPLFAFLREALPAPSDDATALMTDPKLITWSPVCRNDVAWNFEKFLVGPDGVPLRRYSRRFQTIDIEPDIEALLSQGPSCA

For `O=C(O)CCCCC(CCSCc1ccccc1)SCc1ccccc1` (stereo not given), the Potency entry in test [1] is “inactive”. The Potency in test [2] was 20.2 µM (active).

As for `C=C(C)[C@@H]1CC[C@]2(C)CC[C@]3(C)[C@H](CC[C@@H]4[C@@]5(C)CC[C@H](O)C(C)(C)[C@H]5CC[C@]43C)[C@@H]12`, the Potency entry in test [1] and in test [2] was “inactive” each time.

Regarding `FC(F)c1nc2ccccc2n1-c1nc(N2CCOCC2)nc(N2CCOCC2)n1`, the Potency entry in test [1] and in test [2] was “inactive” each time.

Take `O=C(Nc1cccc(Nc2ncc(Br)c(NCCc3cnc[nH]3)n2)c1)N1CCCC1`: the Potency result in test [2] was “inactive”.

Turning to `C[N+]1(C)[C@@H]2C[C@@H](OC(=O)C(O)(c3cccs3)c3cccs3)C[C@H]1[C@@H]1O[C@@H]12`, the Potency result in test [1] and in test [2] was “inactive” throughout.

On to `COC1=C(OC)C(=O)C(CC=C(C)CCC=C(C)CCC=C(C)CCC=C(C)CCC=C(C)CCC=C(C)CCC=C(C)CCC=C(C)CCC=C(C)CCC=C(C)C)=C(C)C1=O`, for which the activity, negative = inhibition in test [1] was 1.94% [at 4.49 µM]. For the same compound, in test [2], the outcome is “inactive [at 4.52 µM]”.

On to `Cn1cnc(=N)c2[nH]cnc21`, for which the Potency result in test [1] and in test [2] was “inactive” in each case.

Consider `CC(Cc1ccc(O)c(O)c1)(NN)C(=O)O` (stereo not given), for which the Potency entry in test [1] and in test [2] was “inactive” throughout.

Regarding `OCCNC1CCCc2c1[nH]c1ccc(-c3ccccc3)cc21` (stereo not given), the Potency result in test [1] and in test [2] was “inactive” each time.

For the compound `CC(O)(C#Cc1ccc2c(c1)N(c1nc(N)ncc1Cl)CC2)c1nccs1` (stereo not given), the Potency entry in test [1] and in test [2] was “inactive” in each case.

Consider `CCC[C@@H](C=O)NC(=O)[C@H](CC(C)C)NC(=O)[C@H](CC(C)C)NC(=O)OCc1ccccc1` (Cbz-Leu-Leu-[Nva]-aldehyde), for which the Potency entry in test [1] and in test [2] was “inactive” throughout.

Consider `CC(C)(C)c1nc2c3cc[nH]c(=O)c3c3cc(F)ccc3c2[nH]1`, for which the Potency entry in test [1] and in test [2] was “inactive” throughout.

Take `COc1cc(C(C)C)c(Oc2cnc(NC(CO)CO)nc2N)cc1I`: the Potency entry in test [2] was “inactive”.

Take `CN1C(C(=O)Nc2ccccn2)=C(O)c2sc(Cl)cc2S1(=O)=O`: the Potency entry in test [1] and in test [2] was “inactive” throughout.

Regarding `CC(C)n1cnc2c(NCCc3ccc(O)cc3)nc(-c3csc4ccccc34)nc21`, the Potency result in test [2] is “inactive”.

Consider `Cc1coc2c1C(=O)C(=O)c1c-2ccc2c(C)cccc12`, for which the Potency result in test [1] and in test [2] was “inactive” each time.

On to `CC(C(C)N1CC(=O)NC(=O)C1)N1CC(=O)NC(=O)C1` (stereo not given), for which the Potency result in test [1] and in test [2] was “inactive” each time.

For `CCc1nc(-c2cccc(C)c2)c(-c2ccnc(NC(=O)c3ccccc3)c2)s1`, the Potency result in test [1] and in test [2] was “inactive” throughout.

Take `CC(=O)OC[C@@H]1O[C@@H](n2ccc(=O)[nH]c2=O)[C@H](OC(C)=O)[C@H]1OC(C)=O`: the Potency result in test [1] and in test [2] was “inactive” each time.

The values above are taken from PubChem BioAssay (NCATS).
